ABCB6 inh 2: blocks the human ABCB6 transporter | Q9NP58 | K562-ABCB6 porphyrin accumulation, flow cytometry, 1 h; hits give low values | fluorescence ratio to DMSO, % at 10 µM | actives 0.19% (n = 360,000) | AID 602162;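 active = fluorescence ratio to DMSO below 75%, the collection mean minus 3 SD; inconclusive = too few cells collected in the well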;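 note: signal is porphyrin accumulated inside mitochondria; lower ratio means ABCB6 inhibition with less porphyrin fluorescence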
Myeloid diff 2: compounds promoting myeloid differentiation. ER-HoxA9 myeloid progenitors, lysozyme-GFP differentiation, flow cytometry. calls only at 10 µM. actives 1% (n = 360,000). AID 624256;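 active = normalized GFP-positive differentiation at or above the plate's own cutoff, the solvent-only control mean plus 3 SD; inconclusive = no clear call, values can overlap the other calls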;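 note: cells exposed to compound for four days before flow analysis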
Granule exo inh: blocks lytic granule exocytosis | actives 0.66% (n = 360,000) | inhibition, % at 10 µM | AID 651702 | TALL-104 LAMP-1 surface exposure, flow cytometry; cells stimulated with thapsigargin and PMA;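 active = inhibition above about 55%, limit read from the data; inconclusive = no clear call, values can overlap the other calls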
Granule exo CP1: lytic granule exocytosis inhibition | actives 11% (n = 1,500) | inhibition, % at 10 µM | TALL-104 cells, LAMP-1 externalization, flow cytometry; stimulated with PMA plus thapsigargin | shares compounds with Granule exo inh; in the data active = inhibition above about 60%
A number is an active result; - = inactive; ? = inconclusive; . = not tested or not shown. Sampled rows, rich in hits. Any-hit rate of the full collection: about 1.8%.

SMILES	ABCB6 inh 2	Myeloid diff 2	Granule exo inh	Granule exo CP1
COc1ccc(N2CCN(C(=O)c3ccc4c(c3)NC(=O)C(CSCc3ccccc3F)N4)CC2)cc1 (stereo unspecified)	-	-	-	.
CC(=O)c1ccc(NC(=O)c2ccc3nc(-c4ccco4)c(-c4ccco4)nc3c2)cc1	-	-	-	.
CCOC(=O)Cn1c(=O)oc2cc(S(=O)(=O)N(C)c3ccc(OC)cc3)ccc21	-	-	59.3	-
COc1ccc(CCCNC(=O)C2Cc3c(-c4ccc(NC(C)=O)cc4)ccnc3O2)cc1 (stereo unspecified)	-	-	-	.
COc1cccc(-c2csc(N3CCN(CC(=O)NNC(=O)c4ccc(Br)cc4)CC3)n2)c1	-	-	-	.
Cc1cc(C)c2sc(N(CCCN(C)C)C(=O)c3ccc(S(=O)(=O)N4CCCc5ccccc54)cc3)nc2c1	-	-	57.9	-
COCCn1c(=O)[nH]c2cc(C(=O)NCCc3ccc(S(N)(=O)=O)cc3)ccc2c1=O	-	-	-	.
C[C@H](NC(=O)Nc1ccc2c(c1)OCCO2)C(=O)O	-	-	100.9	-
CC1(C(=O)Nc2ccccc2)Cc2c(-c3ccc4c(c3)OCO4)ccnc2O1 (stereo unspecified)	-	-	-	.
COc1ccc(C(NC(=O)/C=C/c2ccco2)c2ccc(OC)cc2)cc1	-	-	-	.
COC(=O)c1c(C)[nH]c(C(=O)COC(=O)Cn2cc(C(F)(F)F)ccc2=O)c1C	-	-	-	.
COc1ccc(N2CCN(C(=O)COC(=O)Cc3cccc(OC)c3)CC2)cc1	-	-	-	.
C(#Cc1ccccc1)C[N+]1(CC#Cc2cccc3ccccc23)CCCC1	-	-	-	.
COc1ccccc1C(=O)NCC1(c2ccccc2)CCCC1	-	-	80.5	-
O=C(CNCc1ccc(Cl)cc1)Nc1cc(S(=O)(=O)N2CCCC2)ccc1Cl	-	-	77.4	-
COc1ccccc1CCC(=O)NCCCn1ccc2ccccc21	-	-	71.5	-
Fc1ccc(CNCCC(Cc2ccccc2)c2ccco2)cc1 (stereo unspecified)	-	-	78.5	-
COc1ccc(Cn2nnnc2CN2CCc3ccccc3C2)cc1	-	-	-	.
CN(C)CC(CCCCC(CN(C)C)C(=O)c1ccccc1)C(=O)c1ccccc1 (stereo unspecified)	-	-	-	.
O=C(CN1CCN(S(=O)(=O)c2ccc(Cl)cc2)CC1)N1CCCC1	-	-	-	.
NC(=S)Nc1ccc(Cl)c(Cl)c1	-	-	-	.
O=C(Nc1ccccc1-c1ccccc1)c1ccc(Cl)c([N+](=O)[O-])c1	-	-	-	.
COc1ccc(NC(=O)c2c(C)nn(Cc3ccccc3)c2C)cc1S(=O)(=O)N(C)C	-	-	71	-
Cc1ccccc1S(=O)(=O)N(C)C[C@@H]1OCc2cn(nn2)CCCC(=O)N([C@H](C)CO)C[C@H]1C	-	-	-	.
Cc1ccc(Nc2nc(N)nc(N)c2N=O)cc1Cl	-	?	-	.
SMILES	ABCB6 inh 2	Myeloid diff 2	Granule exo inh	Granule exo CP1
CCCC[C@H]1COCCS(=O)(=O)N1Cc1ccccc1F	-	-	-	.
Cc1cc(Nc2cccc(Cl)c2)nc(NCc2ccccc2)n1	-	-	70	-
COc1ccc(-c2nc(/C=C3\C(C)=Nc4ccccc43)c(O)o2)cc1	-	-	-	.
COc1ccccc1Cn1c(=S)[nH]c2ccc(F)cc2c1=O	-	.	-	.
COC(=O)[C@@]1(C(C)C)N=C(c2cc(OC)c(OC)c(OC)c2)[C@]2(O1)C(=O)N(C)c1ccc(Cl)cc12	-	-	-	.
CCN(CC)C(=O)CSc1nc(-c2ccccc2)ccc1C#N	-	-	-	.
CCn1c(SCc2ccccc2)nc2cc(S(N)(=O)=O)ccc21	-	-	-	.
Cc1cccc(Cn2nc(C(C)(C)C)cc2C(=O)Nc2ccc(F)cc2)c1	-	-	55.7	-
C[C@@H]1CN([C@@H](C)CO)C(=O)c2cc(NS(C)(=O)=O)ccc2O[C@@H]1CN(C)Cc1ccc(C(F)(F)F)cc1	-	-	62	-
COc1cccc(CN2CCC2(C)C(=O)Nc2cccc3cccnc23)c1OC (stereo unspecified)	-	-	-	.
Cc1ccc(C)c(S(=O)(=O)N2CCN(C(=O)c3n[nH]c(=O)c4ccccc34)CC2)c1	-	-	-	.
O=C(CC(=O)c1ccccc1)Nc1ccc([N+](=O)[O-])cc1	-	-	-	.
Cn1cc(CC(=O)N2CCN(c3ccccc3F)CC2)c2ccccc21	-	-	-	.
CC(Sc1ccc(S(=O)(=O)N2CCOCC2)cn1)c1ccccc1Cl (stereo unspecified)	-	-	-	.
Cc1ccc(N2CC(C(N)=O)CC2=O)cc1 (stereo unspecified)	-	-	-	.
CC1(c2nnnn2C2CCCCC2)CCC(=O)N1Cc1ccc2c(c1)OCO2 (stereo unspecified)	.	-	-	.
COc1cccc(N2CCc3c(C)nc4ccc(Cl)cc4c32)c1	-	?	81.5	-
COCCn1c(SCC(=O)N2CCCC2=O)nnc1-c1ccncc1	-	-	-	.
CCOC(=O)c1c(C)oc2c1c(C(c1cccnc1)N1CCOCC1)c(O)c1ccccc12 (stereo unspecified)	-	-	97.9	82.9
C/C=C(/C)C(=O)OC1c2c(ccc3ccc(=O)oc23)OC(C)(C)C1OC(C)=O (stereo unspecified)	-	-	-	.
CC(Sc1nnc2ccccn12)C(=O)Nc1ncc(Cl)cc1Cl (stereo unspecified)	-	-	-	.
O=C(CN1CCCc2ccccc21)NC(=O)NCc1ccccc1	-	-	-	.
CCc1c(C(=O)N/N=C/c2ccco2)nnn1-c1nonc1N	-	-	-	.
CCN(CC)C(=O)C1=C(C)N(Cc2ccc(C(C)(C)C)cc2)C(=O)C(CC(=O)NC2CC2)C1 (stereo unspecified)	-	-	-	.
CN(C)CCCN1C(=O)c2cccc3c([N+](=O)[O-])ccc(c23)C1=O	-	?	57.0	-
SMILES	ABCB6 inh 2	Myeloid diff 2	Granule exo inh	Granule exo CP1
Cc1ccc(C(=O)C(C)OC(=O)CNS(=O)(=O)c2ccc(C)cc2)cc1 (stereo unspecified)	-	-	-	.
CCc1nc2ccc(C(=O)Nc3cc(-c4ccccc4)ccc3OC)cn2c1N(CCN(C)C)CC1CC1	-	?	59.5	-
COc1ccc2oc(=N)c(-c3nnc4n3CCCCC4)cc2c1	-	-	56.1	-
COc1ccc(NS(=O)(=O)c2ccc(N3CCOCC3)c(N)c2)cc1	-	-	-	.
CCCCN(C(=O)C1CCN(C(=O)c2ccccc2C)CC1)c1c(N)n(CC(C)C)c(=O)[nH]c1=O	-	-	-	.
COc1ccc2ccccc2c1CNC(C)c1ccccc1 (stereo unspecified)	-	-	-	.
c1ccc2c(N3CCCC3)nc(-c3ccncc3)nc2c1	-	-	60.5	-
CC(C)CN(C(=O)CCCOc1ccc(Cl)cc1Cl)c1c(N)n(Cc2ccccc2)c(=O)[nH]c1=O	-	-	-	.
O=S(=O)(Nc1cc(Sc2ncn[nH]2)c(O)c2ccccc12)c1ccccc1	-	-	101.0	103.4
CCN1C(=O)[C@H]2[C@@H](c3ccc(-c4ccc(F)cc4)c(OC)c3)N[C@@](Cc3ccccc3)(C(=O)OC)[C@H]2C1=O	-	-	-	.
CC(C)OCCCNC1=C(Cl)C(=O)c2ccccc2C1=O	-	-	-	.

High-throughput results (PubChem)
